# The list is not random: actives were taken first. Their share in the collection is about 5.7%.
# HP1b binding inh – HTS for Inhibitors of HP1-beta Chromodomain Interactions with Methylated Histone Tails | AlphaScreen HP1-beta / biotin-H3K9me3 peptide binding | Potency, µM (doses to about 114 µM), inactives show at the top dose activity change, negative = inhibition, most hits filed as inhibitors | actives 0.56% (n = 390,000); further: potency means the concentration at half of the fitted maximal effect; nearly all actives have a fitted effect of over 70% in size
# Target sequence (P83916 whole entry, looked up): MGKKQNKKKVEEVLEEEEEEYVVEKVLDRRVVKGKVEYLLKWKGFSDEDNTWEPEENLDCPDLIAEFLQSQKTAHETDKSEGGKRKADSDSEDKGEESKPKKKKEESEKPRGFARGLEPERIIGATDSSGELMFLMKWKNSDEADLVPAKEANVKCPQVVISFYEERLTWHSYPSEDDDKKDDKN
#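 Compound inhibition of the preformed complex between 50 nM HP1-beta and 50 nM biotinylated H3K9me3 peptide was read by AlphaScreen. Buffer was PBS pH 7.4 with 0.01% Tween-20. Incubations ran 30 min at room temperature, with 10 ug/mL donor/acceptor beads.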
# BAZ2B block – qHTS Assay for Inhibitors of BAZ2B. AID 504333, 2011. Potency, µM (doses to about 114 µM), without a hit: at the highest dose activity change, negative = inhibition, hits mostly inhibitors. Bromodomain adjacent to zinc finger domain protein 2B (Homo sapiens), Q9UIF8. AlphaScreen BAZ2B-H3K14Ac peptide displacement. actives 4.4% (n = 360,000); further: potency means the concentration at half of the fitted maximal effect; on the % scale 0 is the no-effect control and ±100 the full control effect; nearly all actives have a fitted effect of over 60% in size
#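 AlphaScreen luminescence quantifies BAZ2B engagement of H3K14Ac peptide; the protein and biotinylated peptide are both at 50 nM final, buffer PBS pH 7.4 with 0.01% Tween-20, all steps at room temperature.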
# JMJD2A Tudor inh – qHTS Assay for Inhibitors of JMJD2A-Tudor Domain; actives 4.4% (n = 390,000); AlphaScreen JMJD2A-Tudor / H3K4me3 peptide binding; Potency, µM (highest dose often 114 µM), for the others: top-dose activity change, negative = inhibition, usual class: inhibitors; further: potency means the concentration at half of the fitted maximal effect; on the % scale 0 is the no-effect control and ±100 the full control effect; nearly all actives have a fitted effect of over 50% in size
# L3MBTL1 inh-1 – qHTS Assay for the Inhibitors of L3MBTL1; Lethal(3)malignant brain tumor-like protein 1 (Homo sapiens), Q9Y468; AlphaScreen L3MBTL1–H3K9me1 peptide binding; Potency, µM (titrated, usually from 57.1 µM), inactives show at the highest dose activity, negative = inhibition, usual class: inhibitors; actives 0.66% (n = 230,000); AID 485360, 2010; further: potency means the concentration at half of the fitted maximal effect; on the % scale 0 is the no-effect control and ±100 the full control effect; nearly all actives have a fitted effect of over 60% in size
#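 AlphaScreen proximity signal between nickel-chelate acceptor and streptavidin donor beads (final 10 ug/mL) reports binding of 50 nM L3MBTL1 to 75 nM biotin-H3 K9me1 peptide; complex incubated with compounds 30 min at room temperature; cefsulodin titration as control.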
# PI5P4Ka inh – qHTS for Inhibitors of phosphatidylinositol 5-phosphate 4-kinase (PI5P4K) | actives 1.2% (n = 330,000) | AID 652105, 2013 | Phosphatidylinositol 5-phosphate 4-kinase type-2 alpha (Homo sapiens), P48426 | max response, % | PI5P4Kalpha enzyme, ADP-Glo luminescence, 60 min; stronger effect = lower value; active means max response of -50% or lower; inconclusive means between -30% and -50%; inactive means -30% or higher; further: value at the top dose of about 77 µM; on the % scale 0 is the no-effect control and ±100 the full control effect
#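 Human PI5P4Kalpha with substrate in 0.038 M HEPES pH 7.4, 0.28 mM EGTA, 0.1% CHAPS, 5% DMSO; reaction started with 5 microM ATP (final), 60 min at room temperature. ADP formed read by ADP-Glo luminescence.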
# KDM4E inh – qHTS Assay for Inhibitors of Human Jumonji Domain Containing 2E (JMJD2E) | Lysine-specific demethylase 4E (Homo sapiens), B2RXH2 | JMJD2E catalytic domain, FDH-coupled NADH fluorescence (FDH is formaldehyde dehydrogenase) | Potency, µM (doses to about 57.1 µM), without a hit: top-dose activity change, negative = inhibition, most hits filed as inhibitors | actives 1.6% (n = 230,000) | AID 2147, 2009; active means well fitted inhibition curve with a large enough effect, not every such curve was filed as active; inconclusive means small, poorly fitted or top-dose-only effect, or another doubt; inactive means no such curve, though single readings can be large or run the other way;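 further: potency means the concentration at half of the fitted maximal effect; 0% = wells with enzyme and -100% = buffer wells without enzyme; nearly all actives have a fitted effect of over 50% in size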
# Target sequence (B2RXH2 1-337 limits assumed): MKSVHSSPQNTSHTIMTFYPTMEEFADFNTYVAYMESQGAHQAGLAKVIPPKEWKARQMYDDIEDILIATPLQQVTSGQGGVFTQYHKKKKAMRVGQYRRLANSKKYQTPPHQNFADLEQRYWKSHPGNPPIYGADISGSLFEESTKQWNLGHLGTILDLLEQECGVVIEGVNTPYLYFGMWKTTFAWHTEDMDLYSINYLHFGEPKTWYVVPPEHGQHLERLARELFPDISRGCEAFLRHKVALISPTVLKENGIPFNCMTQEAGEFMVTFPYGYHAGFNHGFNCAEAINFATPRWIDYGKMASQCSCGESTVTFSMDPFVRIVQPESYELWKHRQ
# L3MBTL1 inh-2 – qHTS Assay for the Inhibitors of L3MBTL1: Hit Validation; AID 540279, 2011; L3MBTL1 methyl-lysine binding inhibition, biochemical qHTS; actives 91% (n = 500); shares compounds with L3MBTL1 inh-1; Potency, µM, most hits filed as inhibitors; further: potency means the concentration at half of the fitted maximal effect; nearly all actives have a fitted effect of over 70% in size
# AlphaScreen ctr2 – qHTS Assay for the Inhibitors of L3MBTL1: Hit Validationin AlphaScreen Counterscreen | 500 tested, under 10 active | Potency, µM (top dose mostly 57.1 µM), for the others: top-dose activity change, negative = inhibition, hits mostly inhibitors | shares compounds with L3MBTL1 inh-1 | AlphaScreen counterscreen, signal inhibition; further: potency means the concentration at half of the fitted maximal effect; 0% is about no effect
# * = called active by the depositor; ? = inconclusive; nt = no result shown; [ ] = remark or other dose. Unless noted, the call rests on the fitted dose curve; in most records, active means well fitted curve in the direction sought with a large enough effect; inconclusive means small, poorly fitted or top-dose-only effect, or another doubt; inactive means no such curve, though single readings can be large; an effect the other way counts as inactive or inconclusive.
SMILES,HP1b binding inh,BAZ2B block,JMJD2A Tudor inh,L3MBTL1 inh-1,PI5P4Ka inh,KDM4E inh,L3MBTL1 inh-2,AlphaScreen ctr2
O=C(O)C1C2C=CC(O2)C1C(=O)NCCC1=CCCCC1 (centres undefined),42.1%,2.7%,-31.6%,17.8µM*,nt,-0.1%,3.77*,1.7%
CCCCN=C1NN=C(c2cccc([N+](=O)[O-])c2)CS1,-1.6%,?,-31.0%,-21.1%,0.1,-9.4%,nt,nt
C/C(CC(=O)Nc1ccc([N+](=O)[O-])cc1)=N\NC(=O)c1ccccc1O,0.4%,-9.5%,-35.9%,4.5%[2.29 µM],-5.2,nt,nt,nt
CCOc1ccc(OCc2ccc(C(=O)O)o2)cc1,7.6%,?,-33.9%,31.6µM*,1.3,-9.7%,10.6*,1.1%
CCCCN1Cc2c(nc3cc(-c4ccco4)[nH]n3c2=O)C1=O,57.3%,?,-17.2%,28.2µM*,?,?,26.7*,-26.4%
Cc1ccc(S(=O)(=O)N2CCc3cc(C(=O)N(C)Cc4ccccc4)ccc32)cc1,-3.0%,-10.8%,-24.8%,nt,nt,nt,nt,nt
C=CCn1c(N)c(C(=O)NCC2CCCO2)sc1=S (centres undefined),-21.1%,0.8%,4.6%[11.4 µM],nt,-2.3,5.3%,nt,nt
CCCCn1c(NS(=O)(=O)c2ccc(C)cc2)c(S(=O)(=O)c2ccccc2)c2nc3ccccc3nc21,54.3%,13.7%,16.3%,5.01µM*,-4.2,?,21.2*,0.2%
CC(=O)c1ccccc1Oc1cc(NN2CCCCC2)c([N+](=O)[O-])cc1[N+](=O)[O-],9.0%,31.6µM*,?,20µM*,-0.8,nt,26.7*,?
CN1C(=O)Cc2cc(S(=O)(=O)CCC(=O)Nc3cccc(C(F)(F)F)c3)ccc21,36.7%,-8.9%,-1.9%,nt,nt,nt,nt,nt
CCOC(=O)C1=C(C)NC(C)=C(C(=O)OCC)C1C(=O)OCC(=O)N(C)C,10.1%,-14.0%,4.0%,nt,0.7,?,nt,nt
CCN1C(=O)[C@H]2[C@H]3CN=C(SCc4ccc(C#N)cc4)N3[C@@](Cc3ccccc3)(C(=O)OC)[C@H]2C1=O,34.1%,nt,-35.5%,0.0%,0.2,nt,nt,nt
CC(=O)c1ccc(S(=O)(=O)Nc2c(C)nn(C)c2C)cc1,-1.7%,-9.4%,-13.8%,28.2µM*,-15.8,nt,?,2.0%
O=C(O)CC(NC(=O)C1CCCCC1)c1cc([N+](=O)[O-])ccc1Cl (centres undefined),39.0%,-6.8%,-4.2%,nt,2.1,-4.4%,nt,nt
Clc1nc(NCCc2ccccc2)c2cn[nH]c2n1,18.8%,nt,-15.8%,nt,1.5,nt,nt,nt
COc1cc(NS(=O)(=O)c2ccc(NC(=O)c3cccc(F)c3)cc2)nc(OC)n1,25.0%,0.3%,4.9%,nt,nt,nt,nt,nt
CN(C)c1ccc(/C=C2\CCC/C(=C\c3ccccc3)C2=O)cc1,-15.9%,?,?,-3.6%,25.2,-8.4%,nt,nt
Cc1ccc(NC(=O)COC(=O)c2nn(C)cc2Cl)cc1,-13.2%,-6.4%,-15.0%,nt,-0.3,nt,nt,nt
O=c1cc(OCc2ccccc2)cc[nH]1,8.91µM*,2.82µM*,11.2µM*,28.2µM*,-7.0,nt,5.97*,-20.5%
CC(C)Nc1ccc(Nc2ccnc3cc4ccccc4cc23)cc1,25.1µM*,15.8µM*,11.2µM*,14.1µM*,-19.5,-3.5%,21.2*,1.4%
CC1CCCN(C(=O)Cn2c(=O)n(CC3CCC(C(=O)NC(C)C)CC3)c(=O)c3sccc32)C1 (centres undefined),135.3%,18.1%,-7.3%,nt,nt,nt,nt,nt
C=CCn1c(=S)[nH]c2scc(-c3ccc(C)o3)c2c1=O,-10.8%,-0.8%,?,4.5%,?,7.9%,nt,nt
COc1ccc(C(N)c2nccc3cc(OC)c(OC)cc23)cc1OC (centres undefined),48.4%,14.1µM*,56.2µM*,28.2µM*,6.4,nt,11.9*,?
Cc1c(F)cccc1NC(=O)CCC(=O)O,32.8%,3.1%,-22.5%,18.7%,1.6,-5.5%,nt,nt
Cc1cccc(NCc2ccc(O)c3ncccc23)c1C,-4.4%,56.2µM*,?,25.1µM*,?,-14.3%,9.47*,6.1%
SMILES,HP1b binding inh,BAZ2B block,JMJD2A Tudor inh,L3MBTL1 inh-1,PI5P4Ka inh,KDM4E inh,L3MBTL1 inh-2,AlphaScreen ctr2
CC1=C(c2ccc(C)c(C)c2)S(=O)(=O)N=C1N1CCC(C(=O)NC(C)Cc2ccco2)CC1 (centres undefined),39.4%,1.2%,4.0%,nt,nt,nt,nt,nt
COc1ccc2c(c1-c1c3c(cc(Br)c1OC)CCCC3)CCCC2,nt,nt,nt,nt,nt,6.9%,nt,nt
COc1ccccc1Nc1nc(N)nc(CN2CCN(Cc3ccc4c(c3)OCO4)CC2)n1,20.6%,?,-17.9%,10.5%,2.9,-2.8%,nt,nt
CCc1ccc(NC(=O)C2CCN(S(=O)(=O)c3c(C)noc3/C=C/c3ccco3)CC2)cc1,12.9%,nt,-22.0%,nt,nt,nt,nt,nt
Cc1ccc(C)c(NS(=O)(=O)c2ccc3[nH]c(=O)oc3c2)c1,-9.8%,79.4µM*,-27.8%,31.6µM*,?,0.4%,26.7*,12.7%
CC(C)(CS(=O)(=O)[O-])NC(=O)CC[N+](C)(C)CCO,8.91µM*,2.82µM*,3.16µM*,3.55µM*,?,-17.6%,1.19*,-1.2%
O=C(O)c1cc(-c2ccc(/C=C3\NC(=O)N(c4ccccc4)C3=O)o2)ccc1Cl,-3.5%,79.4µM*,56.2µM*,20µM*,?,?,2.99*,3.0%
CCOC(=O)C1=C(COC(=O)/C=C/c2ccco2)NC(=O)NC1C (centres undefined),?,50.1µM*,28.2µM*,7.94µM*,-53.8*,nt,8.44*,-1.3%
CCCc1nc2sc3c(SCC(=O)NCc4ccco4)ncnc3c2c2c1CCC2,?,28.2µM*,22.4µM*,14.1µM*,nt,?,18.9*,2.7%
COc1cc(/C=N\NC(=O)c2ccc(C)nc2)ccc1OC(=O)c1cccc(F)c1,31.8%,4.5%,-8.5%,nt,-2.6,nt,nt,nt
CC(=O)c1ccccc1NS(=O)(=O)c1cccc2nsnc12,?,50.1µM*,?,31.6µM*,?,nt,26.7*,7.0%

# Screens deposited in PubChem by National Center for Advancing Translational Sciences (NCATS).
